According to the supplement of paper PMC6555819:

test system: VDR:RXRa (NR concentration 270 nM, RXRa partner concentration 90 nM); experiment: PBM binding z-score (relative to random genomic background probes); higher = stronger binding; sequences stand for … in GC…GCGATTGACAGCGTAGAATGAAGG
Description: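 Protein-binding microarray (Agilent 4x180K custom design, double-stranded 60-nt probes: 5' GC cap, 34-nt variable region, 24-nt constant primer region; full probe sequence given). Purified or IVT nuclear receptor:RXRα heterodimers (3:1 NR:RXRα, mostly 270:90 nM) or homodimers were incubated for 1 h in PBS with 2% milk and no ligand, then detected with Alexa488 antibodies. Fluorescence from o1-orientation probes (~5 replicates averaged) was converted to z-scores against 500 random hg19 background probes. Variable regions are seed direct-repeat (DR0–DR5) sites, all their single-nucleotide variants and half-site ablations.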

Sequence	PBM binding z-score
CGTCAAAGTTCAACTAAGGTAACGTATAGCACGC	4.92
CAATCTAGGTCACGAAAGGTCAAAGTCGAATGAC	6.99
AGTCAAAGGTCACTAGGTAACGTAAGATTCAGCT	5.23
CTATGTAGGTTAAGGGGGTCATTCAGTTTGAAAG	7.57
CTATGTAGGTTAAGGGGTTCATTCAGTTTGAAAG	7.62
ATCTCTAGGTAAAGTTCATTGAAAGATCGATAGA	3.08
ACTAACAGGCCAAGGGTCACTCAAGATTAGTCCG	3.07
CGTCCAAGGTCAACAGGTCAGTGAAAGCGACGTG	5.16
ATATGTAGGTTACATCCGGGTCATTCTGGCTATG	3.69
CTATGTAGGTTAAGGGGGTTATTCAGTTTGAAAG	5.71
CCTACTGGGCCAACAAGGTCATTGATGCCGATAA	5.56
CCGAGTAGGTTACGAGGGGACATTCAGTGCGAAT	2.82
CCGAGTAGGTTACGAGGGGCCATTCAGTGCGAAT	3.09
CCTACTGGGCCAAAACGGTCATTGATGCCGATAA	-0.116
CCGAGTAAGTTACGAGGGGGCATTCAGTGCGAAT	3.83
CCTACTGGGCCAATAAGGTCATTGATGCCGATAA	5.29
ATCGAACGGTCGACGAGGTGAGTATACACCGTTT	0.299
CAAACTAGGTCAAAGGTCAAAGTTGAGCCAACCA	6.85
ATCGAAAGGTCGAAAGTGAGTATACCCACCCGAA	2.18
CTGTGTAGGTTAAGGGGGTCATTCAGTTTGAAAG	7.46

Sequence	PBM binding z-score
AGCTCTAGGTAAAAGTTCAGTGAATCCCGAGGAT	0.974
CAAACTAGGTCACGAGGTCAAAGTCCGCTTCCCG	6.42
CGAACTAGTTCACCAGGACAGTGAAGAGGTTGGA	0.879
CGAAGTAGGTCACCAGGACAGTGAAGAGGTTGGA	2.07
CGAGCTAGGTCAAAGGACAGTGAAAGGCGACGTA	0.97
CCTAGCAGGCCACGGTCACTCAAGCATTTCGCTT	-0.261
TGAATGAGGTTAAAGGTCAGGGAACGTGGCGTCG	5.85
CCGAGTAGGTTACGAGGGGGTATTCAGTGCGAAT	2.95
ACTCGGAGGACAAACGTCAGAGCTACGCCAGTGA	-0.401
CGTCGAAGGTCAATGCTAGGTCAGTGAAAGCATT	4.47
TAGCCTAGGTCAGATCGGGCCAGTCTACGCTATA	0.668
ATACGTAGGTTAGGGTCATTCAGAAAGTAGGGAA	4.37
CGAAATAGGTCACCAGGACAGTGAAGAGGTTGGA	2.91
CTATGTAGGTTAAGGGGGTCATACAGTTTGAAAG	7.05
TCTGCTTGGTCAACGATGGTCAGCTAATCTGCTA	-0.63
CGACCTAGGTCAAAGGACAGTGAAAGGCGACGTA	2.05
CCTAGATGGTCAGGAGGTCACACACCGGATATGA	3.76
CCGAGTAGGTTACGAGGGGGCATTTAGTGCGAAT	4.94
GATACACGGTCAAGGCCAGAGTACGCGTATTGAT	-0.0304
ACTAGTAGGCCAAGGGTCACTCAAGATTAGTCCG	2.93
